According to PubChem BioAssay (Tox21):
Results filed as inconclusive are left out. Active and inactive are the calls of the source. Unless noted, the call rests on the fitted dose curve.

Legend:
[1] = target: Gonadotropin-releasing hormone receptor (Homo sapiens) (UniProt P30968); assay: Human gonadotropin-releasing hormone receptor (GnRHR) small molecule agonists, calcium flux assay in GnRHR-HEK293 cells (AID 1920063); further: nearly all actives have a fitted effect of over 35% in size; further: potency means the concentration at half of the fitted maximal effect
Chain of Gonadotropin-releasing hormone receptor (Homo sapiens) (P30968 whole entry, looked up): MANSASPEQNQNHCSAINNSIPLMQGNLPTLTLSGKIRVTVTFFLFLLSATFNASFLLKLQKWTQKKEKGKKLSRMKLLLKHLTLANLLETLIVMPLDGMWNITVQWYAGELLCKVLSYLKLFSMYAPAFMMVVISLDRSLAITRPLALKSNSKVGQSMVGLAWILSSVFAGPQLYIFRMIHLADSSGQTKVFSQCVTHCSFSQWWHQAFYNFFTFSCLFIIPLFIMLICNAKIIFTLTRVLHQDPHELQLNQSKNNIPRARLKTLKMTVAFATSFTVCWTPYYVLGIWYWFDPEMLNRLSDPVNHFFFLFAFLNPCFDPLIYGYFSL
How it was run: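 We seeded human GnRHR-expressing HEK293 cells for 18 hours, loaded them with calcium dye for an hour at 37 C, added test compounds, and recorded fluorescence intensity kinetically for three minutes.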

[2] = target: KiSS-1 receptor (Homo sapiens) (UniProt Q969F8); assay: Human kisspeptin (KISS1R) small molecule agonists, calcium flux assay in KISS1R-HEK293 cells (AID 1920064; active means well fitted activation curve with a large enough effect in the repeat runs; further: potency means the concentration at half of the fitted maximal effect)
Chain of KiSS-1 receptor (Homo sapiens) (Q969F8 whole entry, looked up): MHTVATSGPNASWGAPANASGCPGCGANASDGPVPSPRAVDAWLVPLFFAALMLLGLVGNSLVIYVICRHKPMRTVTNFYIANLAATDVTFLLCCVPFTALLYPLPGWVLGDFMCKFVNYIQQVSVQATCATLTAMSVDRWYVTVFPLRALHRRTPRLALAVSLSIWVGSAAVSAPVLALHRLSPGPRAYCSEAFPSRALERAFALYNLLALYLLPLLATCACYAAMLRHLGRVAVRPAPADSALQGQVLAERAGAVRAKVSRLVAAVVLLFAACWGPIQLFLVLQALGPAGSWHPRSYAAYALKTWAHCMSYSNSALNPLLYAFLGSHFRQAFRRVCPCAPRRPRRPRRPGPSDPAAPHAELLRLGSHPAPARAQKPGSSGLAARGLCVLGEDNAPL
How it was run: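 Kinetic calcium assay, 1 s sampling over 3 min at Ex/Em 480/540, in HEK293 cells engineered with human KISS1R; compounds delivered in DMSO after 1 h dye loading.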

[3] = G protein-coupled receptor (GPCR) small molecule agonists, calcium flux assay: HEK293 wild type cell line counter screen (AID 1920065)
How it was run: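 Calcium-sensitive dye, loaded 1 h at 37 C into cells cultured 18 h, reports compound-evoked calcium release as fluorescence (Ex/Em 480/540), measured over 3 min. Agonist mode; 15-point titrations, triplicate.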

[4] = p53 small molecule agonists, cell-based qHTS assay: qHTS cell viability counter screen (AID 1963581); further: nearly all actives have a fitted effect of over 45% in size
How it was run: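 Following 5 h attachment, HCT-116 p53RE-bla cells took up compound for 16 h at 37 C; the reporter was read with B/G FRET substrate (2 h RT), and viability then via CellTiter-Glo ATP luminescence.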

[5] = target: D(2) dopamine receptor (Homo sapiens) (UniProt P14416); assay: Dopamine D2 receptor (DRD2) small molecule antagonists, cell-based qHTS assay (AID 1963595; active means well fitted inhibition curve with a large enough effect in the signal ratio in the repeat runs, with a control signal flat; the % refers to the signal ratio)
Chain of D(2) dopamine receptor (Homo sapiens) (P14416 whole entry, looked up): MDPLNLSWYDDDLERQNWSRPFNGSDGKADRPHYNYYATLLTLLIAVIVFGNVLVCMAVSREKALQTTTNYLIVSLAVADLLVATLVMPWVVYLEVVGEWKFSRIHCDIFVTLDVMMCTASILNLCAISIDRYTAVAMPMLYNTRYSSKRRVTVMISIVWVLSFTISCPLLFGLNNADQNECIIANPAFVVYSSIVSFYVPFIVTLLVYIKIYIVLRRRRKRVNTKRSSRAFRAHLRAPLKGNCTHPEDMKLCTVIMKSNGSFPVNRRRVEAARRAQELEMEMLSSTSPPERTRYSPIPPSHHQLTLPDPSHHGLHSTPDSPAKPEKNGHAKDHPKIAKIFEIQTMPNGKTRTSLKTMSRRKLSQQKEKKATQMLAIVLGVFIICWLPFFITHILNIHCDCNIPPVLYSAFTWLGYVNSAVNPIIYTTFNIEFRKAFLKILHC
How it was run: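 Cells were plated and grown for 24 h at 37 °C. Ro20-1724 (0.1 mM final) went in first, then compound for 10 min. NKH477 (200 nM) with quinpirole (12 nM) followed for 30 min at RT, then HTRF detection reagents for 1 h.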

[6] = p53 small molecule agonists, cell-based qHTS assay with human liver microsomes (AID 1963577)
How it was run: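 Cells carrying a p53-responsive bla reporter were rested 5 h (37 C, 5% CO2) before compound transfer. Human liver microsomes plus NADPH, 0.5 mg/mL final apiece, supplied metabolism during the 16 h 37 C exposure.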

[7] = p53 small molecule agonists, cell-based qHTS assay with rat liver microsomes (AID 1963578)
How it was run: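 Fluorescence from a beta-lactamase reporter under a p53 response element was measured after cells had been incubated 16 h at 37 C with test compound and rat liver microsomes plus NADPH (0.5 mg/mL final each).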

[8] = p53 small molecule agonists, cell-based qHTS assay with human liver microsomes: qHTS cell viability counter screen (AID 1963579); further: nearly all actives have a fitted effect of over 45% in size
How it was run: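 Seed p53RE-bla cells at 4,000 per well; incubate 5 h at 37 C; add compound, human liver microsomes and NADPH; incubate 16 h at 37 C; add CellTiter-Glo; after 30 min at room temperature, read luminescence.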

[9] = p53 small molecule agonists, cell-based qHTS assay with rat liver microsomes: qHTS cell viability counter screen (AID 1963580); further: nearly all actives have a fitted effect of over 45% in size
How it was run: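 HCT-116 p53RE-bla, 4,000 cells/well, 5 h pre-incubation; cpd + rat liver microsomes 0.5 mg/mL + NADPH 0.5 mg/mL (final); 16 h, 37 C; CellTiter-Glo, 30 min RT; luminescence.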

[10] = p53 small molecule agonists, cell-based qHTS assay (AID 1963582; active means well fitted activation curve with a large enough effect in the signal ratio in the repeat runs, not every such curve was filed as active; the % refers to the signal ratio)
How it was run: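 In this cell-based concentration-response screen, a p53 response element drives beta-lactamase; cells received DMSO-borne compounds after 5 h culture and were incubated a further 16 h before FRET substrate development.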

[11] = target: 5-hydroxytryptamine receptor 2A (Homo sapiens) (UniProt P28223); assay: 5-hydroxytryptamine receptor 2A (HTR2A) small molecule antagonists, cell-based qHTS assay (AID 1963586); further: nearly all actives have a fitted effect of over 45% in size; further: potency means the concentration at half of the fitted maximal effect
Chain of 5-hydroxytryptamine receptor 2A (Homo sapiens) (P28223 whole entry, looked up): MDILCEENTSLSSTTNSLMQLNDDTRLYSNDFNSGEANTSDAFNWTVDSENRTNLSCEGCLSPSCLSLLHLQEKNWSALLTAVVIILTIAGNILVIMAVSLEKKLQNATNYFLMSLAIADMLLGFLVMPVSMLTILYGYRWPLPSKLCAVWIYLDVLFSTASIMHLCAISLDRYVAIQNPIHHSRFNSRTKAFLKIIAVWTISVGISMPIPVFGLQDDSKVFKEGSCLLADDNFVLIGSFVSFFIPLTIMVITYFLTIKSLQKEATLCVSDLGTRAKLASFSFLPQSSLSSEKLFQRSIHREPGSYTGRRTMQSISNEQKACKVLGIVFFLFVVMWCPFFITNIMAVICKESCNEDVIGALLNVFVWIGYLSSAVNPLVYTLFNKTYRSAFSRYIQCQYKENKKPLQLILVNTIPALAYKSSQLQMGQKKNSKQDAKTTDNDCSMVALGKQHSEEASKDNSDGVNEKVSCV
How it was run: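 Antagonist-mode intracellular calcium assay: DOI (4 nM) added after 5 min compound pre-incubation at room temperature to dye-loaded HTR2A-CHO cells. Fluorescence followed for 3 min, sampled every second.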

[12] = target: Muscarinic acetylcholine receptor M1 (Homo sapiens) (UniProt P11229); assay: Cholinergic receptor muscarinic 1 (CHRM1) small molecule antagonists, cell-based qHTS assay (AID 1963588); further: nearly all actives have a fitted effect of over 40% in size; further: potency means the concentration at half of the fitted maximal effect
Chain of Muscarinic acetylcholine receptor M1 (Homo sapiens) (P11229 whole entry, looked up): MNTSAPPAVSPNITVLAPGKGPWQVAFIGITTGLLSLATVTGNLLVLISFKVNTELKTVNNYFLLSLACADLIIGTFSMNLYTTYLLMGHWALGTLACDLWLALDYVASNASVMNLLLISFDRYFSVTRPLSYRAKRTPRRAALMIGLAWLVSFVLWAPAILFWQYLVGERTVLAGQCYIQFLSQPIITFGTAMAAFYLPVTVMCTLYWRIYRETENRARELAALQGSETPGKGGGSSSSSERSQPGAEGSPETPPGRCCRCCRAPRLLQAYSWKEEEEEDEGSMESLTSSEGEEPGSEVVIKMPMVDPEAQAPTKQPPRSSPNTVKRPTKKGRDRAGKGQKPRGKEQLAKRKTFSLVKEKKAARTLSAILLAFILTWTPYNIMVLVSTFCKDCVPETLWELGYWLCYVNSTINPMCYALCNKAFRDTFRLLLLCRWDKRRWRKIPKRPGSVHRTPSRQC
How it was run: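 CHRM1-CHO calcium-flux assay, antagonist mode. Cells were seeded 18 h, dye-loaded 1 h at 37 C and given compound for 5 min at RT, then acetylcholine was added at 50nM. FDSS fluorescence was read 3 min; 15 concentrations, three runs.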

[13] = target: Muscarinic acetylcholine receptor M1 (Homo sapiens) (UniProt P11229); assay: Cholinergic receptor muscarinic 1 (CHRM1) small molecule agonists, cell-based qHTS assay (AID 1963589); further: nearly all actives have a fitted effect of over 35% in size
How it was run: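 Measures agonist-induced intracellular calcium rise. Stable human CHRM1 CHO line, 1 h dye load at 37 C, compounds from DMSO, kinetic fluorescence read.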

[14] = cAMP Responsive Elements (CRE) small molecule agonists, cell-based qHTS assay (AID 1963590)
How it was run: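 A CRE-responsive beta-lactamase reporter in HEK 293T cells was used. Treatment ran 3 h at 37 C; detection used LiveBLAzer B/G FRET substrate for 2 h at room temperature.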

[15] = cAMP Responsive Elements (CRE) small molecule antagonists, cell-based qHTS assay (AID 1963591; active means well fitted inhibition curve with a large enough effect in the signal ratio in the repeat runs, not every such curve was filed as active; the % refers to the signal ratio)
How it was run: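 HEK293T cells carrying a CRE-driven beta-lactamase reporter receive compound and NKH477 (0.25 uM final) for 3 h. Fluorescence from LiveBLAzer B/G FRET substrate is read after 2 h at room temperature.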

[16] = target: Beta-2 adrenergic receptor (Homo sapiens) (UniProt P07550); assay: Adrenergic beta2 receptor (ADRB2) small molecule antagonists, cell-based qHTS assay (AID 1963592); further: series mostly up to about 92 µM; nearly all actives have a fitted effect of over 50% in size
Chain of Beta-2 adrenergic receptor (Homo sapiens) (P07550 whole entry, looked up): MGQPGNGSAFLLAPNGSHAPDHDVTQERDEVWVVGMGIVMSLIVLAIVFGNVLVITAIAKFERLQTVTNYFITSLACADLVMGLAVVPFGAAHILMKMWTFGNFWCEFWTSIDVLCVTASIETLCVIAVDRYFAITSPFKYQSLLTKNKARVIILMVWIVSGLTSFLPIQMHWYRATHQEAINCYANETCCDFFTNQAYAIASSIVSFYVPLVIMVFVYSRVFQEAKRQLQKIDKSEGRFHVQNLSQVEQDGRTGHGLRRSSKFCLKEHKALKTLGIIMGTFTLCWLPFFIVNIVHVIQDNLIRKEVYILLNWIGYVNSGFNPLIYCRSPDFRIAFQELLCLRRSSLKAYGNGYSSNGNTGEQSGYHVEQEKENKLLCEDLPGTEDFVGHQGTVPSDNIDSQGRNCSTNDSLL
How it was run: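 Cells (CHO, stable ADRB2 overexpression) incubated 18-20hr at 37C; compounds added from DMSO; agonist mix (1nM isoproterenol, 100uM IBMX, 25uM Ro-20-1724) added; 0.5hr RT; d2-cAMP and anti-cAMP-cryptate added; 1hr RT; 665/615 nm read.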

[17] = target: D(2) dopamine receptor (Homo sapiens) (UniProt P14416); assay: Dopamine D2 receptor (DRD2) small molecule agonists, cell-based qHTS assay (AID 1963594); further: nearly all actives have a fitted effect of over 35% in size
How it was run: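 cAMP accumulation in DRD2-HEK293 cells measured by HTRF after 1 h detection; compounds added 10 min before NKH477 (200nM […]) forskolin-analogue stimulation, 30 min at room temperature, with Ro20-1724 present at 0.1 mM final.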

[18] = target: 5-hydroxytryptamine receptor 2A (Homo sapiens) (UniProt P28223); assay: 5-hydroxytryptamine receptor 2A (HTR2A) small molecule agonists, cell-based qHTS assay (AID 1963587); further: nearly all actives have a fitted effect of over 30% in size; further: potency means the concentration at half of the fitted maximal effect
How it was run: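 Kinetic calcium-flux fluorescence (2 min, 1 sec intervals) after compound addition in agonist mode. HTR2A-CHO cells were cultured 18 h, then dye-loaded 1 h at 37 C.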

[19] = target: Beta-2 adrenergic receptor (Homo sapiens) (UniProt P07550); assay: Adrenergic beta2 receptor (ADRB2) small molecule agonists, cell-based qHTS assay (AID 1963593);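 further: CHO cells stably overexpressing human ADRB2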
How it was run: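 CHO cells stably over-expressing ADRB2 were plated overnight at 37C, then dosed with compounds plus a stimulation mix containing 100uM IBMX and 25uM Ro-20-1724 for 0.5hr at room temperature. cAMP was measured by HTRF competition, 1hr.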
On the % scale 0 is the no-effect control and ±100 the full control effect.

CN(C)CCOC(c1ccccc1)c1ccccc1
inactive: Potency [1] | Potency [2] | Potency [3] | Potency [4] | Potency [5]

CSc1ccc(O)cc1C
inactive: Potency [1] | Potency [2] | Potency [6] | Potency [7] | Potency [8] | Potency [9] | Potency [4] | Potency [10] | Potency [11] | Potency [12] | Potency [13] | Potency [14] | Potency [15] | Potency [16] | Potency [17]

CCOC(=O)c1ccccc1C(=C1C=C(Br)C(=O)C(Br)=C1)c1cc(Br)c(O)c(Br)c1
inactive: Potency [1] | Potency [2] | Potency [6] | Potency [7] | Potency [8] | Potency [9] | Potency [18] | Potency [16] | Potency [17] | Potency [5]

C[N+]1(C)CCC(OC(=O)C(O)(c2ccccc2)C2CCCC2)C1 (stereo not drawn)
inactive: Potency [1] | Potency [2] | Potency [10] | Potency [11] | Potency [18] | Potency [13] | Potency [14] | Potency [15] | Potency [17] | Potency [5]

CCO[Si](CCC1CCC2OC2C1)(OCC)OCC (stereo not drawn)
inactive: Potency [1] | Potency [2] | Potency [8] | Potency [9] | Potency [4] | Potency [11] | Potency [18] | Potency [13] | Potency [14] | Potency [15] | Potency [16] | Potency [19] | Potency [17] | Potency [5]

CC(C)(C(=O)O)c1ccc(C(O)CCCN2CCC(C(O)(c3ccccc3)c3ccccc3)CC2)cc1 (stereo not drawn)
inactive: Potency [1] | Potency [2] | Potency [4] | Potency [10] | Potency [14] | Potency [15] | Potency [16] | Potency [17] | Potency [5]

O=C(O)CCn1c2c(c3ccccc31)C[C@H](NS(=O)(=O)c1ccc(F)cc1)CC2
inactive: Potency [1] | Potency [2] | Potency [3] | Potency [11] | Potency [18] | Potency [12] | Potency [14] | Potency [17] | Potency [5]

Cc1cc(NS(=O)(=O)c2ccc(N)cc2)no1
inactive: Potency [1] | Potency [2] | Potency [3] | Potency [14] | Potency [15] | Potency [16] | Potency [17]

O=C(O)c1cn(C2CC2)c2cc(N3CCNCC3)c(F)cc2c1=O
inactive: Potency [1] | Potency [2] | Potency [3] | Potency [4] | Potency [14] | Potency [15] | Potency [17] | Potency [5]

Nc1ccn(C2CO[C@H](CO)O2)c(=O)n1 (stereo partly drawn)
active: Potency [1] 4.25 µM | Potency [2] 6.74 µM | Potency [18] 7.56 µM
inactive: Potency [6] | Potency [7] | Potency [8] | Potency [9] | Potency [4] | Potency [12] | Potency [14] | Potency [15] | Potency [16] | Potency [19] | Potency [17] | Potency [5]

O=C(O)c1ccccc1Nc1cc(Cl)ccc1C(=O)O
inactive: activity change [1] -1.18% [at 11.8 µM, stronger effect = higher value] | activation [2] 0.0094% [at 15.8 µM] | activation [6] -15.2% [at 13.5 µM] | activation [7] -10.2% [at 13.6 µM] | activity change, negative = cytotoxicity [8] -16.4% [at 13.5 µM] | activity change, negative = cytotoxicity [9] -20.9% [at 13.5 µM] | activity change, negative = cytotoxicity [4] -5.7% [at 13.5 µM] | activation [10] 1.24% [at 13.5 µM] | activation [18] -3.1% [at 15.9 µM] | activity, negative = inhibition [12] 22.2% [at 12.6 µM] | activation [13] 0.0185% [at 15.8 µM] | activation [14] -0.0043% [at 19 µM] | activity change, negative = inhibition [16] 5.54% [at 19 µM] | activation [19] -0.399% [at 19 µM] | activity change, negative = inhibition [5] -1.66% [at 18.9 µM]

CC1CCCC1
inactive: Potency [1] | Potency [2] | Potency [3] | Potency [11] | Potency [18] | Potency [12] | Potency [13] | Potency [15] | Potency [16] | Potency [17] | Potency [5]

Clc1ccccc1CN1CCc2sccc2C1
inactive: Potency [1] | Potency [2] | Potency [14] | Potency [16] | Potency [19] | Potency [17] | Potency [5]

CC(C)c1nnc2ccc(-c3ocnc3-c3cc(F)ccc3F)cn12
inactive: Potency [1] | Potency [2] | Potency [3] | Potency [4] | Potency [11] | Potency [16] | Potency [17] | Potency [5]

CC(C)(C)NC(=O)[C@@H]1C[C@@H]2CCCC[C@@H]2CN1C[C@@H](O)[C@H](Cc1ccccc1)NC(=O)[C@H](CC(N)=O)NC(=O)c1ccc2ccccc2n1
inactive: Potency [1] | Potency [2] | Potency [3] | Potency [16] | Potency [17] | Potency [5]

ClC(Cl)Cl
inactive: Potency [1] | Potency [2] | Potency [6] | Potency [7] | Potency [8] | Potency [4] | Potency [10] | Potency [14] | Potency [15] | Potency [17] | Potency [5]

CCCCCCC[N+](CC)(CC)CCCCc1ccc(Cl)cc1
inactive: Potency [1] | Potency [2] | Potency [8] | Potency [9] | Potency [11] | Potency [13] | Potency [16] | Potency [5]

NC(=O)Nc1nc2ccccc2[nH]1
inactive: Potency [1] | Potency [2] | Potency [7] | Potency [8] | Potency [9] | Potency [4] | Potency [10] | Potency [11] | Potency [18] | Potency [12] | Potency [13] | Potency [14] | Potency [15] | Potency [16] | Potency [19] | Potency [5]

CCCC(CC)CCCCCCCN (stereo not drawn)
active: Potency [11] 24.2 µM | Potency [18] 44.7 µM | Potency [12] 4.84 µM
inactive: Potency [1] | Potency [3] | Potency [8] | Potency [9] | Potency [4] | Potency [10] | Potency [13] | Potency [14] | Potency [15] | Potency [16] | Potency [17]
